{
  "source": "PubChem BioAssay (NCATS)",
  "note": "Unmarked numbers belong to inactive results. Calls of active or inactive are those of the source. How the calls were made is not given here. Potency means the concentration at half of the fitted maximal effect.",
  "data": [
    {"system": "HIV-1 nucleocapsid protein NCp7 (binding to TG oligonucleotide)", "assay": "HIV Nucleocapsid (AID 346);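 further: potency is for inhibitors that block NC binding and lower polarization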", "settings": "HIV-1 NC / fluorescein-TGTGTGTG probe, fluorescence polarization", "in_short": "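Fluorescence polarization readout: labelled TG4xF oligo (10 nM) with 100 nM nucleocapsid protein, high-salt (250mM NaCl) Hepes pH 7.5 buffer containing zinc and fresh reducing agents. Compounds added by pin tool; incubation 1 hr, room temperature.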", "values": [
      {"smiles": "CS(=O)(=O)Nc1cccc(-c2nc(NC3CC3)c3ccccc3n2)c1", "Potency": "> 20 µM"},
      {"smiles": "CC(C)NC(=O)N1CCCC2(CCN(C(=O)c3cc(C(F)(F)F)cc(C(F)(F)F)c3)CC2)C1", "Potency": "> 20 µM"},
      {"smiles": "O=C(c1cnccn1)N1CCC2(CCCN(c3cccc(-c4ccccc4)c3)C2)CC1", "Potency": "> 20 µM"},
      {"smiles": "COc1ccc(-n2c(=O)c(C)nc3cnc(N4CCOCC4)nc32)cc1", "Potency": "> 20 µM"},
      {"smiles": "COCC(=O)N1CCC2(CCCN(Cc3ccccc3OC)C2)CC1", "Potency": "> 20 µM"},
      {"smiles": "Cc1ccccc1-c1nccc(Nc2ccc(F)cc2)n1", "Potency": "> 20 µM"},
      {"smiles": "FC(F)(F)c1ccccc1-c1cncnc1Nc1ccccc1", "Potency": "> 20 µM"},
      {"smiles": "COCCn1c(=O)c(-c2ccc(Cl)cc2)nc2cnc(OC)nc21", "Potency": "> 20 µM"},
      {"smiles": "O=c1c(-c2ccccc2)nc2cnc(Oc3cccc(Cl)c3)nc2n1C[C@H]1CCCO1", "Potency": "> 20 µM"},
      {"smiles": "Cc1nc2cnc(N3CCOCC3)nc2n(CCC#N)c1=O", "Potency": "> 20 µM"},
      {"smiles": "CNc1ccnc(-c2ccccc2C)n1", "Potency": "> 20 µM"},
      {"smiles": "CN(C)C(=O)c1ccc(-c2nc(N3CCOCC3)c3ccccc3n2)cc1", "Potency": "> 20 µM"},
      {"smiles": "CC(C)CN1CC2(CCN(C(=O)c3csnn3)CC2)C1", "Potency": "> 20 µM"},
      {"smiles": "CN(C)C(=O)c1ccc(-c2cc(N(C)Cc3ccco3)ncn2)cc1", "Potency": "> 20 µM"},
      {"smiles": "COc1cccc(Nc2ncc3nc(C)c(=O)n(CCc4ccccc4)c3n2)c1", "Potency": "> 20 µM"},
      {"smiles": "COc1cccc(Cn2c(=O)c(-c3cc(F)cc(F)c3)nc3cnc(N4CCOCC4)nc32)c1", "Potency": "> 20 µM"},
      {"smiles": "COCCn1c(=O)c(-c2cccs2)nc2cncnc21", "Potency": "> 20 µM"},
      {"smiles": "O=C(c1ccncc1)N1CCC2(CCCN(Cc3ccncc3)C2)CC1", "Potency": "> 20 µM"},
      {"smiles": "COc1cccc(-c2nccc(NCc3ccccc3)n2)c1", "Potency": "> 20 µM"},
      {"smiles": "COCCn1c(=O)c(-c2cc(F)cc(F)c2)nc2cnc(Nc3cccc(OC)c3)nc21", "Potency": "3.99 µM (active)"},
      {"smiles": "CN(C)c1ncc2nc(CCc3ccccc3)c(=O)n(CCc3ccccc3)c2n1", "Potency": "> 20 µM"},
      {"smiles": "Cc1noc(C)c1-c1cc(NC2CCNCC2)ncn1", "Potency": "> 20 µM"},
      {"smiles": "CN(C)C(=O)c1ccc(-c2nccc(N(C)Cc3ccco3)n2)cc1", "Potency": "> 20 µM"},
      {"smiles": "CC(C)CN1CC2(CCN(C(=O)c3ccco3)CC2)C1", "Potency": "> 20 µM"},
      {"smiles": "O=c1c(-c2cccc(F)c2)nc2cncnc2n1-c1ccccc1", "Potency": "> 20 µM"},
      {"smiles": "O=c1c(-c2cccs2)nc2cnc(N3CCOCC3)nc2n1-c1ccccc1", "Potency": "> 20 µM"},
      {"smiles": "N#Cc1cccc(-c2nccc(NCc3cccs3)n2)c1", "Potency": "> 20 µM"},
      {"smiles": "CN1CCN(c2ncc3nc(CCc4ccccc4)c(=O)n(C4CC4)c3n2)CC1", "Potency": "> 20 µM"},
      {"smiles": "Cn1cccc1C(=O)N1CCC2(CC1)CCN(c1ccc(-c3ccccc3)cc1)CC2", "Potency": "> 20 µM"},
      {"smiles": "COc1ccccc1CNc1ncnc2ccc(-c3ccc4c(c3)OCO4)cc12", "Potency": "> 20 µM"},
      {"smiles": "CN(Cc1ccco1)c1cc(-c2ccoc2)ncn1", "Potency": "> 20 µM"},
      {"smiles": "COc1ccc(Oc2ncc3nc(-c4cc(F)cc(F)c4)c(=O)n(C[C@H]4CCCO4)c3n2)cc1", "Potency": "> 20 µM"},
      {"smiles": "O=S(=O)(c1ccccc1)N1CCC2(CC1)CN(c1ccccc1)C2", "Potency": "> 20 µM"},
      {"smiles": "CS(=O)(=O)N1CCC2(CCN(c3ccccn3)CC2)CC1", "Potency": "> 20 µM"},
      {"smiles": "COc1cccc(Cn2c(=O)c(CCc3ccccc3)nc3cnc(N4CCN(C)CC4)nc32)c1", "Potency": "> 4 µM"},
      {"smiles": "CN(C)Cc1ccccc1-c1cncnc1NC1CC1", "Potency": "> 20 µM"},
      {"smiles": "Cn1c(=O)c(-c2cccs2)nc2cncnc21", "Potency": "> 20 µM"},
      {"smiles": "O=C(c1csnn1)N1CCC2(CC1)CCN(c1cccc(-c3ccccc3)c1)CC2", "Potency": "> 20 µM"},
      {"smiles": "O=C(c1cnccn1)N1CCC2(CCCN(Cc3ccccc3)C2)CC1", "Potency": "> 20 µM"},
      {"smiles": "O=C(c1ccncc1)N1CCC2(CCCN(c3cccc(-c4ccccc4)c3)C2)CC1", "Potency": "> 20 µM"}
    ]}
  ]
}
